FMDV Renilla = Primary qHTS Assay for Foot and Mouth Disease Virus Antivirals against NCGC Sytravon and CBC Compound Libraries: Renilla Luciferase Signal; AID 1745857, 2022; 0.32% of 120,000 active; Potency, µM (highest dose often 57.5 µM), for inactives: top-dose activity change, negative = inhibition, most hits filed as inhibitors; FMDV replicon cells, Renilla luciferase signal; further: nearly all actives have a fitted effect of over 55% in size
FMDV antiviral = Primary qHTS Assay for Foot and Mouth Disease Virus Antivirals against NCGC Sytravon and CBC Compound Libraries: Firefly Luciferase Signal. Potency, µM (doses to about 57.5 µM), for the others: at the highest dose activity change, negative = inhibition, hits mostly inhibitors. 0.23% of 120,000 active. FMDV antiviral cell assay, firefly luciferase signal; further: nearly all actives have a fitted effect of over 60% in size
The depositor's hits bear a star; ? = inconclusive; ! = not active in a repeat; [ ] = another dose, or the depositor's remark. A selection: hits, their analogues and other compounds. The true share with any hit is near 0.51%. The call rests on the fitted dose curve. On the % scale 0 is the no-effect control and ±100 the full control effect; potency means the concentration at half of the fitted maximal effect.

SMILES | FMDV Renilla | FMDV antiviral
FC(F)(F)c1cccc(/C=C(/Cl)c2nc3ccccc3[nH]2)c1 | -4%[1.06 µM] | 211%
COC1C(O)C(C)OC(OC2CCC3(C)C(CC[C@@H]4[C@@H]3CCC3(C)C(C5=CC(=O)OC5)C(O)CC43O)C2)C1O (stereo partly drawn) | 5.6µM* | 2.2µM*
COc1ccc(Nc2ncnc3c2cnn3-c2cc(Cl)ccc2C)cc1OC | -10% | -1%
Cn1c(=O)c2c(nc(NCCO)n2Cc2ccccc2F)n(C)c1=O | 13µM* | 13µM*
CC(C)c1ccc(NC(=O)c2ccc3c(c2)CCN3S(=O)(=O)c2ccccc2)cc1 | 17% | -16%
Cc1ccccc1NC(=O)Cn1nnc(C(=O)NCc2cccs2)c1N | 56% | 100%
O=C(Nc1nnc(S(=O)(=O)N2CCOCC2)s1)c1ccccc1Cl | -3% | 18%
Cc1cc(N2CCN(c3ccccc3)CC2)n2nc(-c3ccco3)nc2n1 | 22% | 21%
Cc1ccccc1OCC(O)Cn1c(=N)n(CCN2CCCCC2)c2ccccc21 (stereo not drawn) | -4% | -7%
O=c1c2ccccc2nc(/C=C/c2cccc3ccccc23)n1-c1ccccc1Cl | 25µM* | ?
